# Screens (PubChem BioAssay)
# Hits are enriched below; roughly 11% of the tested compounds scored in any of these assays.
# FLuc inh-1 = Firefly luciferase inhibition profiling of diverse chemical library using quantitative high-throughput screening; Luciferin 4-monooxygenase (Photinus pyralis), P08659; purified P. pyralis luciferase, luminescence, biochemical; Potency, µM (top dose mostly 115 µM), most hits filed as inhibitors; 76,000 compounds, 2.5% hits; AID 1347043, 2019; note: nearly all actives have a fitted effect of over 65% in size
# Target sequence (P08659 whole entry, looked up): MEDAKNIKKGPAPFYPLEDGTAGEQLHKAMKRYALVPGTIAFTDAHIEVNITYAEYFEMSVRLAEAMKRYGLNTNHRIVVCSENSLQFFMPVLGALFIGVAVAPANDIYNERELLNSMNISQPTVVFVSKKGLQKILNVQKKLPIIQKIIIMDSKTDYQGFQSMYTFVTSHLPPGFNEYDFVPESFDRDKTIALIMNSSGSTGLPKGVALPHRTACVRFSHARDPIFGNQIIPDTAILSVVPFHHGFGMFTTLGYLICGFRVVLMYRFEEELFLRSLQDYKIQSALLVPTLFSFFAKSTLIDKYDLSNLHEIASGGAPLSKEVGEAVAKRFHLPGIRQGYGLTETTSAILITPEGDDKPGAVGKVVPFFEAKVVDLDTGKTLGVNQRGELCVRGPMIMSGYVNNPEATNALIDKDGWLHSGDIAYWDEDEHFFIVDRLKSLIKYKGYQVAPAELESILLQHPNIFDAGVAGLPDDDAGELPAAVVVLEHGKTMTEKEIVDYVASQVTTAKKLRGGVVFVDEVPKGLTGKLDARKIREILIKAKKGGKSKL
#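 Purified 10nM P. pyralis luciferase with 10uM D-luciferin and 10uM ATP in 50mM Tris acetate pH 7.5, 10mM Mg acetate, 0.01% Tween-20, 0.05% BSA. qHTS titration; luminescence read by CCD imager.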
# NIH3T3 tox = Cytotoxic Profiling in NIH 3T3 Cell Line of Diverse Libraries Using Quantitative High-Throughput Screening; NIH 3T3 viability, CellTiter-Glo ATP luminescence, 48-72 h; Potency, µM (doses to about 96.7 µM), most hits filed as inhibitors; 94,000 compounds, 4.3% hits; AID 1345082, 2018; note: nearly all actives have a fitted effect of over 55% in size
#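 Cells were seeded at 400 per well, treated with pin-transferred compound, and kept 48 or 72 hr at 37 °C before CellTiter-Glo addition and luminescence imaging of cellular ATP.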
# NPR1 antag = Natriuretic polypeptide receptor (hNpr1) antagonism - Primary qHTS; HEK293 hNpr1 GloSensor cGMP, ANP-stimulated luminescence; Potency, µM (series often up to 46.3 µM), most hits filed as inhibitors; 76,000 compounds, 1.6% hits; AID 1347048, 2019; calls by dose curve; note: nearly all actives have a fitted effect of over 60% in size
#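 Compound pre-incubated 30 min at room temperature on GloSensor-loaded HEK293 cells stably carrying hNpr1 and the pGS-40F cGMP biosensor. Stimulation uses hNppA at 0.1 nM final; luminescence is taken at baseline and 20 min post-agonist.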
# HEK cytotox = Cytotoxic Profiling in HEK 293 Cell Line of Diverse Libraries Using Quantitative High-Throughput Screening; HEK 293 viability, ATP luminescence (CellTiter-Glo), 48-72 h; Potency, µM (doses to about 115 µM), most hits filed as inhibitors; 94,000 compounds, 6.6% hits; note: nearly all actives have a fitted effect of over 60% in size
#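 Read-out: CellTiter-Glo ATP luminescence. Cells: HEK 293, 250 cells/well. Exposure: 48 or 72 hr, 37 degree Celsius.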
# FLuc SDR -ATP = Firefly luciferase (FLuc-C-HiBiT) SDR gain of signal screen - without ATP; shares compounds with FLuc inh-1; Purified FLuc-C-HiBiT, Nano-Glo HiBiT luminescence, no ATP; 1,300 compounds, 7.8% hits; Potency, µM (doses to about 32.7 µM), actives largely listed as activators; note: nearly all actives have a fitted effect of over 55% in size
# FLuc SDR ATP = Firefly luciferase (FLuc-C-HiBiT) SDR gain of signal screen - plus ATP; shares compounds with FLuc inh-1; purified FLuc-C-HiBiT + ATP, HiBiT complementation luminescence; Potency, µM (titrated, usually from 32.7 µM), usual class: activators; 1,300 compounds, 8.7% hits;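 note: signal reports ligand binding via conformational change of the enzyme rather than luciferase catalysis; nearly all actives have a fitted effect of over 55% in size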
# FLuc inh-2 = Firefly luciferase (FLuc-C-HiBiT) enzymatic inhibition screen - Functional assay | shares compounds with FLuc inh-1 | purified FLuc-C-HiBiT enzyme, luciferin luminescence | Potency, µM (doses to about 32.7 µM), actives largely listed as inhibitors | 1,300 compounds, 42% hits | AID 1963320, 2024; note: nearly all actives have a fitted effect of over 70% in size
# Numbers stand for hits; 0 = inactive; ? = inconclusive; - = no result given. Unless noted, calls come from the whole dose curve; as a rule, active = well fitted curve in the direction sought with a large enough effect; inconclusive = small, poorly fitted or top-dose-only effect, or another doubt; inactive = no such curve, though single readings can be large; an effect the other way counts as inactive or inconclusive.
SMILES,FLuc inh-1,NIH3T3 tox,NPR1 antag,HEK cytotox,others
O=C(O)C1=NOC2CN(CC3CCCC3)CC12 (stereo unspecified),-,0,-,0,
CC[C@H]1CN2CC[C@H]1C[C@@H]2CNC(=S)Nc1ccc(N(C)C)cc1,0,0,0,?,
COc1cccc([C@@H]2CCN(Cc3[nH]c4ccccc4c3C)C[C@H]2O)c1,0,?,0,?,
O=C(O)C1=NOC2CN(Cc3ccncc3)CC12 (stereo unspecified),-,0,-,0,
O=C(Nc1ccc2n(c1=O)C[C@H]1C[C@@H]2CN(C(=O)Nc2ccccc2)C1)c1ccncc1,0,?,0,0,
O=C(Cc1c(F)cccc1Cl)N1CCN(Cc2ccccc2)CC(O)C1 (stereo unspecified),0,0,0,0,
O=C(Nc1ccccc1)Nc1ccc2n(c1=O)C[C@H]1C[C@@H]2CN(C(=O)c2ccccc2)C1,14µM,?,0,?,FLuc SDR -ATP=?;FLuc SDR ATP=0;FLuc inh-2=?
COc1ccc(-c2cn(C[C@H]3C[C@@H]4CCN3C[C@@H]4C(=O)NC3CC3)nn2)cc1,0,0,0,0,
CC(C)NC(=O)NC[C@H]1C[C@@H]2CCN1C[C@@H]2CN1CCC(Cc2ccccc2)CC1,0,?,0,50µM,
C=CCN(C)C(=O)[C@H]1CN2CCC1C[C@@H]2Cn1cc(CO)nn1 (stereo partly specified),0,0,0,?,
CSc1cccc(NC(=O)NC[C@H]2C[C@@H]3CCN2C[C@@H]3CN2CCC(Cc3ccccc3)CC2)c1,0,25µM,0,?,
O=C(Nc1ccccc1)[C@H]1CN2CCC1C[C@@H]2Cn1cc(CSc2ccccc2)nn1 (stereo partly specified),0,100µM,0,100µM,
O=C(NCC1CC1)c1cn(C2CNC2)nn1,0,0,0,0,
CN1CCNc2cc(Nc3ccc(F)cc3)ncc2C1,3.2µM,?,0,?,FLuc SDR -ATP=0;FLuc SDR ATP=0;FLuc inh-2=20µM
COc1ccc(OC)c(S(=O)(=O)NC[C@H]2C[C@@H]3CCN2C[C@@H]3c2cc(-c3ccc(F)cc3)nn2C)c1,0,?,0,28µM,
COc1ccc(NC(=O)NC[C@H]2C[C@@H]3CCN2C[C@@H]3c2cc(-c3ccc(OC)c(OC)c3)nn2C)cc1,0,?,0,?,
CN1CCNc2cc(Nc3ccncc3)ncc2C1,0,?,0,?,
COc1ccc(C(=O)NC[C@H]2C[C@@H]3CCN2C[C@@H]3c2cc(-c3ccc(F)cc3)nn2C)cc1,0,?,0,?,
CC(C)NC(=O)NC[C@H]1C[C@@H]2CCN1C[C@@H]2c1cc(C2CCCC2)nn1C,0,?,0,0,
CC[C@H]1CN2CC[C@H]1C[C@@H]2CNS(=O)(=O)c1ccc(C)cc1,0,0,0,0,
COc1ccccc1CNC(=O)[C@H]1CN2CC[C@H]1C[C@@H]2Cn1cc(-c2ccccc2)nn1,0,0,0,0,
COc1ccc2c(c1)C1(CCN(C(=O)c3ccccc3Br)C1)C(=O)N2 (stereo unspecified),0,0,0,?,
Cn1ccnc1CN1CCN2C(=O)N(c3ccccn3)C[C@H]2C1,0,0,0,0,
COc1ccc(-n2cc(C3=CCN(CCN4CCOCC4)CC3)cn2)cc1,4.5µM,?,?,?,FLuc SDR -ATP=?;FLuc SDR ATP=?;FLuc inh-2=9.9µM
COCCC(=O)Nc1ccc2n(c1=O)C[C@H]1C[C@@H]2CN(CCCc2ccccc2)C1,0,?,0,?,
SMILES,FLuc inh-1,NIH3T3 tox,NPR1 antag,HEK cytotox,others
CNCc1cn(C[C@H]2CC3CCN2C[C@@H]3C(=O)Nc2ccccc2)nn1 (stereo partly specified),0,0,0,0,
Cn1nc(-c2ccc(F)cc2)cc1[C@H]1CN2CC[C@H]1C[C@@H]2CNC(=O)c1cccs1,0,56µM,0,45µM,
COc1cccc(CC(=O)N2CCCCCC2CN2CCC(OC)CC2)c1 (stereo unspecified),0,0,0,0,
Cc1ccc(C(=O)NC[C@H]2C[C@@H]3CCN2C[C@@H]3c2cc(-c3ccc(F)cc3)nn2C)cc1,0,25µM,0,25µM,
CC(C)(C)c1ccc(-c2cn(C[C@H]3CC4CCN3C[C@@H]4C(=O)NC3CCCCC3)nn2)cc1 (stereo partly specified),0,?,0,32µM,
C=CCN(C)C(=O)[C@H]1CN2CCC1C[C@@H]2Cn1cc(-c2ccc(C(C)(C)C)cc2)nn1 (stereo partly specified),?,?,0,100µM,
COc1ccccc1N1CCN(C(=O)[C@H]2CN3CCC2C[C@@H]3Cn2cc(-c3ccccc3)nn2)CC1 (stereo partly specified),0,0,0,45µM,
COc1ccc(-c2cc([C@H]3CN4CC[C@H]3C[C@@H]4CNC(=O)NC3CCCCC3)n(C)n2)cc1,0,89µM,0,?,
COc1ccccc1N1CCN(C[C@H]2CN3CC[C@H]2C[C@@H]3CNC(=O)Nc2cccc(SC)c2)CC1,0,?,0,?,
COc1ccc(-c2cc([C@H]3CN4CC[C@H]3C[C@@H]4CNC(=O)Nc3cccc4ccccc34)n(C)n2)cc1OC,0,?,0,45µM,
COc1cc2c(cc1-c1ccc(CO)cc1)NC(=O)C21CCN(C)CC1,-,-,-,-,FLuc SDR -ATP=0;FLuc SDR ATP=0;FLuc inh-2=?
COc1ccc(-c2cc([C@H]3CN4CC[C@H]3C[C@@H]4CNC(=O)c3ccc(C(C)(C)C)cc3)n(C)n2)cc1OC,0,?,0,20µM,
CC(C)CN1CCNc2cc(-c3ccccc3)ncc2C1,4µM,?,0,?,FLuc SDR -ATP=0;FLuc SDR ATP=0;FLuc inh-2=?
CN1CCNc2cc(Nc3ccc(F)c(Cl)c3)ncc2C1,0.79µM,50µM,?,?,FLuc SDR -ATP=0;FLuc SDR ATP=0;FLuc inh-2=13µM
